# Dicer processing: inhibitors of Dicer pre-microRNA processing, primary screen, biochemical, cat-ELCCA, chemiluminescence; Endoribonuclease Dicer (Homo sapiens), Q9UPY3; cat-ELCCA pre-miR-21 Dicer processing; active compounds read high; z-score at 25 µM; hit rate 6% among 47,000; in the data active means z-score above about 3, passing the limit was not always enough;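 further: plate controls were vehicle for no effect and no enzyme for full effect; higher signal means more uncleaved substrate so more Dicer inhibition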
# * hit, by the source's call. This is one part of a sample in which hits are shown more often than they occur.
SMILES,Dicer processing
COc1ccc2c(c1)C(C)CC(C)(C)N2C(=O)CSc1nccc(C)n1 (configuration not stated),0.22
Cn1c(=O)c2c(ncn2CC(=O)N2CCCC2)n(C)c1=O,-0.45
Cc1ccc(NS(=O)(=O)c2sc3ccc(Cl)cc3c2C)cc1,1.4
Cc1[nH]c2ccccc2c1C(=O)CN1CCN(c2ccccn2)CC1,1.5
O=C1c2cc([N+](=O)[O-])ccc2-c2ccc([N+](=O)[O-])cc21,7.7*
O=C1C2=C(NC(=S)NC2c2ccccc2)c2ccccc21 (configuration not stated),-0.71
COc1cccc(Cn2c3c(c4ccccc4c2=O)C(=O)c2ccccc2-3)c1,1.8
CCCOC(=O)COc1ccc2c(=O)c(Oc3ccc(OC)cc3)coc2c1,1.7
CC12CN3CC(C)(CN(C1)C3c1ccc(O)c(O)c1)C2=O (configuration not stated),-0.39
CN(C)c1ccc(C2C(C#N)=C(N)Oc3c2sc2ccccc32)cc1 (configuration not stated),6*
Cn1c2c(c(=O)n(C)c1=O)C(c1ccc(OC(=O)c3ccccc3)cc1)C1=C(N2)c2ccccc2C1=O (configuration not stated),7.1*
Cc1ccc(N2C(=O)c3oc4ccccc4c(=O)c3C2c2ccc(O)cc2)nc1 (configuration not stated),4.4*
O=C(c1cccs1)N1CCCN(CC(O)COc2ccc(Cl)c(Cl)c2)CC1 (configuration not stated),-1.4
CCOC(=O)Nc1ccc2c(c1)N(C(=O)N1CCN(C)CC1)c1ccccc1CC2,1.2
CC1CN(CCO)Cc2ccc(Cl)cc21 (configuration not stated),3.2*
CCOC(=O)C1C2C=CC3(CN(C(C)c4ccccc4)C(=O)C13)O2 (configuration not stated),0.41
Cc1ccc(C2CC(=O)C3=C(C2)Nc2ccccc2NC3c2ccncc2)cc1 (configuration not stated),0.12
CCOC(=O)c1ccc(Oc2sccc2[N+](=O)[O-])cc1,3.4*
COc1ccc(OCc2nc3c4c5c(sc4ncn3n2)CCCCC5)cc1,4.2*
Cc1cc2nc(-c3ccc4ccccc4c3)cc(C(F)(F)F)n2n1,-1.1
CCN(CC)CCNc1ncnc2c1sc1nc3c(cc12)COC(C)(C)C3,0.98
O=S(=O)(Nc1cccc(-c2cn3ccccc3n2)c1)c1ccc(Br)cc1,4.4*
CC1CCN(C(=O)Cn2cc(C(=O)C3CC3)c3ccccc32)CC1,5.1*
Cc1cc(C(=O)O)nc2ccccc12,1.8
CCOC(=O)c1cnc(Nc2ccc(OC)c(Cl)c2)nc1C(F)(F)F,-0.32
SMILES,Dicer processing
CC(C)(C)c1cc2nc(-c3cc(C(F)(F)F)cc(C(F)(F)F)c3)cc(=O)n2[nH]1,1.9
Cc1ccc(S(=O)(=O)On2nnc3ccccc32)cc1,-0.52
CS(=O)(=O)c1sc(Br)c2c1C(=O)CCC2,4.4*
COC(=O)CC1=NN(c2nc3ccccc3[nH]2)C(=O)C1,5.3*
O=S(=O)(Nc1cc(F)ccc1F)c1ccc(NC(=S)Nc2ccc(C(F)(F)F)cc2)cc1,0.41
CC(Sc1nc2ncnc(N)c2[nH]1)C(=O)O (configuration not stated),-0.55
c1ccc(-c2nc(NC3CCCCC3)c3ccccc3n2)cc1,0.99
COc1ccc2[nH]c(C(=O)Nc3ccc(Br)c(C)n3)cc2c1,-1.7
COc1ccc(Oc2coc3cc(OC(=O)c4ccc(F)cc4)ccc3c2=O)cc1,0.4
CCCOc1ccccc1C1C2=C(CCCC2=O)Nc2nnnn21 (configuration not stated),0.26
N#CCC(=O)NNC(=S)Nc1ccc(Cl)c(Cl)c1,-0.46
COC(=O)c1sc(N2CCCC2)c(C#N)c1N,-0.04
Oc1ccccc1-c1nc(-c2ccccc2)no1,0.04
COC(=O)c1c(C)oc2cc(Br)c(OC(=O)C(C)(C)C)cc12,0.52
C=CCn1c(NCc2ccccc2OC)nc2ccccc21,-0.63
O=C(c1cnn2c1NC(c1ccc(Br)cc1)CC2C(F)(F)F)N1CCOCC1 (configuration not stated),4.2*
CN(C)CCNC(=O)N1c2ccccc2Sc2ccccc21,-0.21
C=CCN(c1ccccc1C1=N/C(=C\c2cccc(Cl)c2)C(=O)O1)S(=O)(=O)c1ccc(C)cc1,2.4
COC(=O)/C=C1\SC(=Nc2ccc(C)c(Cl)c2)N(c2ccc(C)c(Cl)c2)C1=O,-1.6
CC(C)(C)c1ccc(Oc2coc3cc(O)ccc3c2=O)cc1,-1.3
CC(=O)Nc1ccc(S(=O)(=O)Nc2ncccn2)cc1,-0.86
O=c1c(-c2nc3ccccc3s2)coc2c(CN3CCCCC3)c(O)ccc12,0.4
COc1ccccc1-c1cc(C(=O)O)c2ccccc2n1,-0.51
Cc1cc2ncc(-c3ccnc(SCc4c(Cl)cccc4Cl)n3)c(C)n2n1,24*
CCN(CC)C(=O)Nc1ccc(OC)cc1,0.09
SMILES,Dicer processing
Cn1c2c(c(=O)n(C)c1=O)C(c1ccc(O)cc1)C1C(=O)c3ccccc3C1=N2 (configuration not stated),-0.21
Cc1nc(C)c(-c2csc(Nc3ccc(O)cc3)n2)s1,6.1*
COc1cc(C2c3c(oc4ccccc4c3=O)C(=O)N2c2nnc(C(C)C)s2)ccc1O (configuration not stated),-0.13
C/C(Cc1nsc(Nc2ccccc2)n1)=N\Nc1cc(Cl)ccc1Cl,-0.5
COc1cccc(C2Oc3ccccc3C3CC(c4cc(OC)ccc4O)=NN32)c1 (configuration not stated),0.91
O=c1o[nH]c(-c2ccccc2)c1N=Nc1cc(C(F)(F)F)cc(C(F)(F)F)c1,0.48
CC1SC(c2cccnc2)N(c2ccc(F)cc2F)C1=O (configuration not stated),2.9
CCOC(=O)c1c(NC(=O)COc2ccccc2)sc2c1CC(C)(C)OC2,1
O=c1oc2ccccc2n1Cc1ccccc1Cl,4.9*
CSc1nsc(SCC(=O)NC2=NC(=O)C(C)S2)n1 (configuration not stated),-1.7
COc1ccc(OCCSc2nc3ccccc3n2CC(=O)O)cc1,0.55
O=C(O)c1cc2n(n1)C(C(F)(F)F)CC(c1ccc(Cl)cc1)N2 (configuration not stated),1.7
Cc1noc(C)c1-n1sc(=O)n(CC2CC2)c1=O,0.01
CCN(CC)CCCNc1ncnc2ccccc12,-0.08
S=c1[nH]c(=S)c2cnc(N3CCN(c4ccccc4)CC3)nc2[nH]1,0.45
Cn1c(Cl)c[n+](C)c1C(O)c1ccccc1 (configuration not stated),0.54
CCOC(=O)C1=C(C)Nc2nnnn2C1c1cc(OC)ccc1OC (configuration not stated),1.6
Cc1nc(NCc2ccc3c(c2)OCO3)nc2c1C(=O)c1ccccc1-2,-1.1
COc1cccc(C2c3c(oc4ccccc4c3=O)C(=O)N2c2nnc(C)s2)c1 (configuration not stated),-0.76
Cc1c(C(=O)Nc2ccc(Cl)cc2)cc(C(C)(C)C)n1-c1ccccc1,0.34
COc1ccc(-n2sc3c(c2=S)-c2ccccc2NC3(C)C)cc1OC,2
Cc1ccc(F)cc1NC(=O)N1CCN(c2cccc3nc(C(F)(F)F)ccc23)CC1,2
O=C(CC1(O)C(=O)Nc2ccc(Cl)cc21)c1cccc2ccccc12 (configuration not stated),0.59
Cc1cc(Br)ccc1OCCCN1CCN(C)CC1,2.2
Cc1ccc2c(Cl)c(C(=O)Nc3nc(C)c(C)s3)sc2c1,3.6*

# High-throughput results from PubChem BioAssay.
